Values without a mark were called inactive.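 Rule for the calls: active = compounds killing one labelled cell type while sparing the other, by normalised counts and ratio limits, not self-fluorescent; inactive = the rest.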

The nature of this assay: differential killing of epithelial or mesenchymal cells, primary screen, imaging, PC-3E GFP, TEM4-18 mCherry, co-culture (AID 1345086).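 Note: normalised mesenchymal count divided by normalised epithelial count so high means epithelial killing; cells exposed to compound for 72 h before imaging.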 The following applies: imaging cell counts, at 1 µM, actives lie on both sides, counts scaled to control wells, 1 = unselective.
Regarding `C[C@]12C=CC(=O)C=C1CCC1C2[C@@H](O)C[C@@]2(C)C1CC[C@]2(O)C(=O)COP(=O)(O)O` (some centres undefined), the red/green cell ratio (normalised) is 1.33.

As to `CC(C)OC(=O)CCC/C=C\C[C@@H]1[C@@H](/C=C/C(O)COc2cccc(C(F)(F)F)c2)[C@H](O)C[C@@H]1O` (some centres undefined), the red/green cell ratio (normalised) is 0.87.

For `CC12CCC3c4ccc(O)cc4CCC3C1C[C@H](O)[C@@H]2O` (some centres undefined), the red/green cell ratio (normalised) was 0.97.

Regarding `CC(C)(CO)C(O)C(=O)NCCC(=O)NCCSSCCNC(=O)CCNC(=O)C(O)C(C)(C)CO` (centres undefined), the red/green cell ratio (normalised) was 0.97.

With `COc1cc(O)cc(C(=O)c2ccccc2)c1S(=O)(=O)O`, the red/green cell ratio (normalised) was 1.

With `NCCCC(N)C(=O)O` (centres undefined), the red/green cell ratio (normalised) was 1.03.

`N[C@@H](CO)c1ccccc1`: the red/green cell ratio (normalised) was 0.91.

Consider `CC(=O)Oc1cc2c(s1)CCN([C@H](C(=O)C1CC1)c1ccccc1F)C2`, for which the red/green cell ratio (normalised) is 1.12.

Take `Cc1oc(=O)oc1CN1CCN(c2cc3c(cc2F)c(=O)c(C(=O)O)c2n3C(C)C2)CC1` (centres undefined): the red/green cell ratio (normalised) is 0.94.

`O=C(O)c1ccccc1-c1c2cc(I)c(=O)c(I)c-2oc2c(I)c(O)c(I)cc12`: the red/green cell ratio (normalised) is 0.52.

For `NC(N)=NCCCC(N)C(=O)O` (centres undefined), the red/green cell ratio (normalised) is 0.83.

Turning to `Cc1cc(=O)c(C(=O)N[C@@H](C(=O)N[C@@H]2C(=O)N3C(C(=O)O)=C(CSc4nnnn4C)CSC23)c2ccc(O)cc2)c[nH]1` (some centres undefined), the red/green cell ratio (normalised) is 0.9.

`CC1(C)O[C@@H]2CC3C4CCC5=CC(=O)C=C[C@]5(C)C4[C@@H](O)C[C@]3(C)[C@]2(C(=O)CO)O1` (some centres undefined): the red/green cell ratio (normalised) is 0.93.

For `C=C(C)C1CC=C(C)CC1` (centres undefined), the red/green cell ratio (normalised) is 0.93.

For the origin of these results see PubChem BioAssay.
